Test results published in ChEMBL document CHEMBL4513216, “Probing the Open Global Health Chemical Diversity Library for Multistage-Active Starting Points for Next-Generation Antimalarials” (ACS Infect Dis, 2020).
Among all 68,000 compounds or so, about 2,700 (4%) showed an effect of 50% or more. The full list was thinned out, with strong results kept by preference.

tested on: Plasmodium berghei; assay: Screen against P. berghei liver stage (PbLuc), transformed with Luciferase, at 2uM; format: functional, HepG2; conditions: tested at 2 uM

SMILES	INHIBITION [%]
Cc1ccnc(C2CCN(C(=O)CCn3ncc4ccccc43)C2)n1 (stereo unspecified)	72.83
Cc1nccc(C2CCCCN2Cc2ccc(F)cc2)n1 (stereo unspecified)	-10.12
Cc1nn(C)c(N(C)C)c1CNCc1ccccc1Cn1cccn1	-40.27
CO[C@@H]1CCN(Cc2ccoc2)C[C@@H]1Cc1ccccc1	28.46
COc1c(C2CCCN2C(=O)c2cnc[nH]2)c(C)nn1C (stereo unspecified)	-7.41
O=C(Nc1cccc(C2SCCS2)c1)C1CCCN1c1nccs1 (stereo unspecified)	-7.88
O[C@H]1CN(CCOc2ccc(F)cc2)CC[C@@]12CCCO2	9.05
CS(=O)(=O)NCc1ccc(NC(=O)CC2=CCCCC2)cc1	35.9
COCc1c(C(=O)N2CCCC(C(=O)c3ccccc3)C2)noc1C (stereo unspecified)	10.1
COc1ccc(Cl)cc1CN(CC(N)=O)C(C)C	50.46
Fc1ccc(N2CCOC3(COCCN(c4ncccn4)C3)C2)cc1 (stereo unspecified)	26.31
CC(=O)NCCN1CCC(c2cccs2)CC1	26.64
Cc1cccc(CN2C[C@@H]3COC[C@]3(CNC(=O)c3cccn3C)C2)n1	-26.91
Cc1ccnn1CCCNC(=O)C1CCN(S(C)(=O)=O)CC1	-11.34
O=C(NCCc1ccc(Cl)s1)NCc1nnc2n1CCCC2	-19.35
CCc1c(C)nc2ccccc2c1N1CCC(C(=O)NC)CC1	5.28
CC(C)Nc1nnc(SCc2nnc(C(C)(C)C)o2)s1	13.91
C[C@@H]1CN(C(=O)c2ccsc2)C[C@]12CCN(c1ccsc1)C2=O	-1.79
CCc1cc(CN(C)C(=O)c2cnc3c(c2)nc(N)n3CC)on1	6.85
O=C(c1cc(C2CC2)[nH]n1)N1CCN(Cc2ccccc2)CC1	5.52
N#CCCN(c1ccccc1)S(=O)(=O)CC1CCCCO1 (stereo unspecified)	16.87
Cc1noc2nc(C3CC3)c(Cl)c(C(=O)O)c12	-7.81

SMILES	INHIBITION [%]
Cc1cc(CN2CCCC2c2noc(C)n2)no1 (stereo unspecified)	-52.52
CCCS(=O)(=O)N1CCOC2(CCCN(c3ccccn3)C2)C1 (stereo unspecified)	2.39
c1ccc(CN2CCNCC(Cc3cnccn3)C2)cc1 (stereo unspecified)	6.19
CCCc1nnsc1C(=O)NCC1CCN(S(C)(=O)=O)CC1	-4.49
COc1ccc(NC(=O)NCC(O)c2ccc(F)cc2F)c(OC)c1 (stereo unspecified)	47.72
c1cc(-c2noc(C3CCC3)n2)cc(N2CCCCC2)n1	-23.44
CC(C)c1nc2c(n1C)CCN(CC(=O)Nc1cccnc1)C2	-14.17
CN(C)c1nc(N2CCCC2)nc2c1CCN(Cc1nccn1C)CC2	55.92
CC(C)NC(=O)CC(C)NCc1cc(Cl)ccc1F (stereo unspecified)	52.51
CC1CCCCN1C(=O)COc1nc(C(C)(C)C)no1 (stereo unspecified)	47.04
O=c1[nH]nc2nc(N3CCOCC3)ccn12	-60.22
Cc1noc(C)c1CN1C(=O)[C@@H]2CC[C@H]1CN(Cc1cccc(O)c1)C2	30.42
CCc1nc(NC(=O)NCCc2cccc(C)n2)nn1C	21.14
Cc1ccc(CN2CC[C@H]3CO[C@H](CN(C)C)[C@H]3C2)o1	-5.44
Cc1c(C(=O)N2CCC2(C)C)nnn1-c1cccc2cccnc12	9.78
CN(C)CCN1CCO[C@H]2CCN(C(=O)c3cccs3)CC[C@@H]21	33.11
CCn1c(Nc2ccccc2OC)nc2c(C)nn(C)c2c1=O	-18.88
CC(=O)NCc1cc2n(n1)CCN(Cc1ccccc1OC(F)(F)F)C2	27.52
Cn1nc(C(=O)N2CCOCC2)cc1C(=O)Nc1ccc(Cl)cc1Cl	61.02
Cc1cnc(N2CCc3cc(C(=O)O)c(N(C)C)nc3CC2)nc1	-1.81
Cc1cccc(CNC(Cc2ccsc2)c2nc(C)c(C)s2)n1 (stereo unspecified)	8.75
CCN(CC)c1ncc(Cl)c(C(=O)NC2CCc3nccn3C2)n1 (stereo unspecified)	59.56

SMILES	INHIBITION [%]
O=C(CCCc1ccccn1)N1CCCC1c1noc(C2CC2)n1 (stereo unspecified)	30.91
CNc1ncc(CN(C)C(=O)c2cccc(CC3CCNCC3)c2)cn1	52.98
CCOc1ccc(C(=O)Nc2c(C)nc3ccc(Cl)cn3c2=O)cc1	27
CN(CCc1ccccc1)Cc1c(C2CCNCC2)[nH]c2ncccc12	2.56
CCN(C)c1ncnc2c1CCN(CC1CCOC1)CC2 (stereo unspecified)	26.76
c1coc(-c2nc(CN3CCn4c(nnc4C4CC4)C3)cs2)c1	39.65
Cc1ccc(N2CCC(N3C[C@@H](CN(C)C)[C@@H](CO)C3)CC2)cc1	27.85
CCCC1CCCN(Cc2csc(-c3ncccn3)n2)CC1 (stereo unspecified)	33.5
Cc1ccc(CN2CC[C@@H]3O[C@@H](C(=O)N4CCN(C)CC4)C[C@@H]32)cc1	41.55
O=C(NCCO)C1(Cc2ccccc2-c2ccncc2)CCOCC1	26.14
Cc1nnc(SCC(=O)c2cc3c(cc2Cl)NC(=O)C3)o1	54.73
Cc1ccc(CN2CCc3nnc(CN4CCCC4=O)n3CC2)s1	60.6
COc1ccccc1C1(CNC(=O)NCc2noc(C)n2)CC1	15.28
O=C(C1CCOCC1)N1C[C@@H]2[C@@H](C1)OCC(=O)N2Cc1ccncc1	-25.8
CO[C@H]1CN(C(=O)c2cccc(C)n2)CC[C@@]12CCCO2	19.91
Cc1nc2ccnn2c(C)c1CCC(=O)N1CCN(C2CC2)CC1	26.4
COc1ccc(CC(=O)N2CCCN(c3ccc(C#N)cc3)CC2)cc1	-28.34
Cn1ncc2c1NC(=O)CC2c1ccccc1Cl (stereo unspecified)	33.16
Cc1nc(-c2ccsc2)ccc1C(=O)NCCCN1CCOCC1	-10.47
COCC(=O)N1CC(=O)c2sc(Nc3ccc(F)cc3F)nc2C1	-0.83
COC1CCN(C(=O)C2CC(=O)N(c3ccccc3Br)C2)CC1 (stereo unspecified)	22.86
Cc1ccc(OCCN2CCN(Cc3cnn(CCO)c3)CC2)cc1	-72.55

SMILES	INHIBITION [%]
CC(=O)N1N=C(c2ccco2)OC1C(=O)NCC(C)C (stereo unspecified)	5.77
Cc1noc(CCCNS(=O)(=O)N2CCCC2c2ccco2)n1 (stereo unspecified)	41.52
O=C1N(Cc2ccc(F)c(F)c2)CCCC1(O)CNCc1cccnc1 (stereo unspecified)	-0.06
CS(=O)(=O)N1CCCn2nc(CNc3ncccn3)cc2C1	51.19
COc1ccc(OCC2CCCN(Cc3ccncc3)C2)cc1 (stereo unspecified)	-1.29
Fc1cccc2ncnc(NCCCc3ccncc3)c12	54.3
CN1CCN(CC(NCc2ccc(F)cc2)c2ccccc2)CC1 (stereo unspecified)	58.29
CC(C)c1nnc2n1CCN(C(=O)c1ccc(Cn3cccc3)cc1)C2	15.08
CC(Oc1cc(Cl)cc(Cl)c1)C(=O)NCCS(N)(=O)=O (stereo unspecified)	-10.59
O=C(Nc1ccc(N2CCCC2)nc1)N1CCc2sccc2C1	-19.54
CCN(Cc1ccco1)C(=O)Nc1cc(C(F)(F)F)c[nH]c1=O	28.65
COc1ccc(C(=O)C2CCCN(Cc3cccc(F)c3)C2)c(OC)c1 (stereo unspecified)	-14.94
CC(C)c1noc(CCCC(=O)N2CCN(C)CC2c2ccccc2)n1 (stereo unspecified)	14.63
COc1ccc(CN(C)C(=O)NC(C)c2nncn2C)cc1F (stereo unspecified)	-6.61
CN(C)C(C(=O)N1CCN(CCn2cccc2)CC1)c1cccc(F)c1 (stereo unspecified)	69.67
CNC(=O)C1CCN(c2ncc3c(n2)CCN3c2ccccc2)C1 (stereo unspecified)	51.96
O=C(O)c1cccc(C2CCCN(S(=O)(=O)C3CC3)C2)c1 (stereo unspecified)	47.68
CCc1noc(CNC2CCCN(Cc3noc(C4CC4)n3)C2)n1 (stereo unspecified)	30.29
O=C1NCC2(CCCN(C(=O)c3ccc4c(c3)CCCO4)CC2)O1 (stereo unspecified)	26.74
O=C1O[C@@H]2CN(c3cnccn3)C[C@@H]2N1CCCc1ccc(F)cc1	51.96
COc1cccc2c1OCC(C(=O)N(Cc1ccncc1)CC(C)C)C2 (stereo unspecified)	17.2
O=C(c1cccc(-n2cccn2)c1)N1CCOC(CCO)C1 (stereo unspecified)	62.51

SMILES	INHIBITION [%]
CCOCc1nnc(NCc2cccc(C)c2)o1	55.39
CN(Cc1ccncc1)C1COC2(CCN(Cc3ccccn3)CC2)C1 (stereo unspecified)	23.59
Cc1nc(C(C)C)ncc1C(=O)N1CCCC(N2CCCC2)C1 (stereo unspecified)	11.44
CCOc1ncccc1C(=O)N1CCCC(n2nc(C)nc2C)C1 (stereo unspecified)	20.44
CN(C)c1cc2c(nn1)CCN(C(=O)c1cc3c(s1)CCC3)C2	-7.96
COc1cccc(Nc2nc(-c3ccncc3)nc3c2CNCC3)c1	12.6
COc1ccc(-c2cnc(N(C)C)nc2C2CNCCO2)cc1 (stereo unspecified)	38.42
CNc1cccc(C2CCCN(C(=O)c3ccn(C)n3)C2)n1 (stereo unspecified)	15.64
CN(C)S(=O)(=O)N1C[C@H]2CC[C@@H](C1)N(Cc1ccc3nsnc3c1)C2	22.22
Cc1nc(CC(=O)N2CCCC(n3ccnc3C(C)C)C2)cs1 (stereo unspecified)	66.2
COC(=O)c1cc(C(=O)N2CCN(C)CC2)n(-c2ccccc2)n1	15.4
O=C(Cc1c[nH]c2ccccc12)N1CCC(Nc2cccnn2)CC1	-32.2
COCc1cc(N2CCOC(c3ccc(Cl)c(Cl)c3)C2)ncn1 (stereo unspecified)	-16.62
Cc1ccc2[nH]c(C(=O)NCCCn3ccnn3)c(C)c2c1	22.39
O=C(NC1CCCC1)[C@@H]1C[C@@H]2CCN(Cc3ccoc3)C[C@H]2O1	3.18
CCCN1C[C@@H]2CC[C@H]1CN(Cc1cccc(-n3cccn3)c1)C2	-15.64
N#Cc1ccc(SCCCO)c(F)c1	-22.89
CCCC(N)CNS(=O)(=O)Cc1cccc(C#N)c1 (stereo unspecified)	22.07
